Results filed as inconclusive are left out. A number with no mark means an inactive call. Calls follow the shape of the dose curve; as a rule, active = well fitted activation curve with a large enough effect; inconclusive = small, poorly fitted or top-dose-only effect; inactive = flat fitted curve, though single readings scatter.
assay: qHTS for Inhibitors of Cell Surface uPA Generation: FP59 Counterscreen for Cherry-picked Compounds; details: FP59 anthrax toxin cytotoxicity counterscreen, cells; series mostly up to 115 µM; activity (protection from FP59): at the top concentration; also: 0% is about no effect

Q: For `Cc1cc(C)cc(NC(=O)C(OC(=O)c2ccc(O)cc2)c2ccccc2)c1` (configuration not stated), which “activity (protection from FP59)” value is on record?
A: 5.79%

Q: For `Cc1cccc(C)c1NC(=O)c1c(O)c2ccccc2[nH]c1=O`, which “activity (protection from FP59)” value is on record?
A: -0.508%

Q: With `COc1ccccc1N=Nc1c(C)[nH]n(-c2ccccc2)c1=O` as the compound, how does the “activity (protection from FP59)” value read?
A: -1.4%

Q: Which “activity (protection from FP59)” value does the source give for `CCOC(=O)C1=C(C)N(Cc2ccccc2)C(=O)NC1c1ccc(OC)cc1` (configuration not stated) here?
A: 1.6%

Q: With `COc1ccc(C(=O)c2sc(Nc3ccccc3)nc2N)cc1` as the compound, how does the “activity (protection from FP59)” value read?
A: -1.2%

Q: For `O=C(CNC(=O)c1ccc(Br)o1)NNC(=O)c1ccccc1`, which “activity (protection from FP59)” value is on record?
A: -1.44%

Q: With `O=C1[C@H]2[C@@H](c3ccc(F)cc3)N3C(=O)N(c4cccc(F)c4)C(=O)[C@@]3(Cc3ccc(Cl)cc3)[C@H]2C(=O)N1C1CCCCC1` as the compound, how does the “activity (protection from FP59)” value read?
A: -0.34%

Q: For `O=C(NC1CCCC1)c1nc2c(nnn2Cc2ccccc2Cl)c(=O)[nH]1`, which “activity (protection from FP59)” value is on record?
A: -0.974%

Q: With `CC(=O)[C@@]1(O)[C@H](C)CC2C3CC=C4CC(OP(=O)(O)O)CC[C@]4(C)C3CC[C@@]21C` (some centres not stated) as the compound, how does the “activity (protection from FP59)” value read?
A: -1.22%

Q: Which “activity (protection from FP59)” value does the source give for `CCCS(=O)(=O)c1ccc(COC(=O)Cc2ccc([N+](=O)[O-])cc2)cc1` here?
A: -0.901%

Q: For `O=C(CCCC(=O)N1CCN(c2ccccc2F)CC1)c1ccccc1`, which “activity (protection from FP59)” value is on record?
A: -1.35%

Q: With `Cc1ccc(NC(=O)CSc2nncn2N)cc1C` as the compound, how does the “activity (protection from FP59)” value read?
A: -1.25%

Q: Which “activity (protection from FP59)” value does the source give for `Cc1nn2c(=O)cc(CSc3nc4ccccc4[nH]3)nc2s1` here?
A: -1.07%

Q: Which “activity (protection from FP59)” value does the source give for `O=C(COC(=O)Cn1cnc2ccccc21)NCc1ccc(F)cc1` here?
A: 0.297%

Q: With `COc1ccc(CNC(=O)C2CCC(CNS(=O)(=O)c3ccc(C)cc3)CC2)cc1` (configuration not stated) as the compound, how does the “activity (protection from FP59)” value read?
A: -1.41%

Q: With `O=C1CC(/C=C/c2ccc(Cl)cc2)=Nc2ccccc2N1` as the compound, how does the “activity (protection from FP59)” value read?
A: 13%

Q: For `COc1ccc2c(ccn2S(=O)(=O)c2ccccc2)c1`, which “activity (protection from FP59)” value is on record?
A: -0.86%

Q: Which “activity (protection from FP59)” value does the source give for `Cc1ccc(-c2cc(C(=O)NCC3CCCO3)no2)cc1` (configuration not stated) here?
A: -1.57%

Q: Which “activity (protection from FP59)” value does the source give for `CC1CCC(NC(=O)c2nn(C)c3c2CS(=O)(=O)c2ccccc2-3)CC1` (configuration not stated) here?
A: -1.25%

Q: Which “activity (protection from FP59)” value does the source give for `CCC(C)Sc1nnc(NS(=O)(=O)Cc2ccccc2)s1` (configuration not stated) here?
A: -1.29%

Q: Which “activity (protection from FP59)” value does the source give for `CCN(CC)S(=O)(=O)c1cc(NC(=O)COC(=O)C2CCC2)ccc1C` here?
A: -1.44%

Q: For `COc1cc(OC)cc(C(=O)NC(C(=O)Nc2ccc3c(c2)CCC3)C(C)C)c1` (configuration not stated), which “activity (protection from FP59)” value is on record?
A: 4.67%

— PubChem BioAssay AID720517 (National Center for Advancing Translational Sciences (NCATS), 2013)
